High-throughput results: PubChem BioAssay, The Scripps Research Institute Molecular Screening Center
Fam108B counter – mouse Fam108B serine hydrolase inhibitors, primary screen, counter-screen for RBBP9 inhibitor project, biochemical, fluorescence polarization. inhibition, % at 9.51 µM. recombinant Fam108B, FP-Rh probe fluorescence polarization. hit rate 0.33% among 300,000;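 active = inhibition above the screen mean inhibition plus 3 SD, computed separately per campaign, cut at about 18% in these data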;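 also: inhibitors lower polarization as less probe binds the enzyme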
PREPL inhibitor – PREPL enzyme inhibitors, primary screen, biochemical, fluorescence polarization. hit rate 0.68% among 320,000. Prolyl endopeptidase-like (Homo sapiens), Q4J6C6. inhibition, % at 5.96 µM. AID 2751, 2010. recombinant PREPL, fluorescence polarization activity-based probe;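 also: 0% = enzyme with DMSO and 100% = wells lacking enzyme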
Target sequence (Q4J6C6 whole entry, looked up): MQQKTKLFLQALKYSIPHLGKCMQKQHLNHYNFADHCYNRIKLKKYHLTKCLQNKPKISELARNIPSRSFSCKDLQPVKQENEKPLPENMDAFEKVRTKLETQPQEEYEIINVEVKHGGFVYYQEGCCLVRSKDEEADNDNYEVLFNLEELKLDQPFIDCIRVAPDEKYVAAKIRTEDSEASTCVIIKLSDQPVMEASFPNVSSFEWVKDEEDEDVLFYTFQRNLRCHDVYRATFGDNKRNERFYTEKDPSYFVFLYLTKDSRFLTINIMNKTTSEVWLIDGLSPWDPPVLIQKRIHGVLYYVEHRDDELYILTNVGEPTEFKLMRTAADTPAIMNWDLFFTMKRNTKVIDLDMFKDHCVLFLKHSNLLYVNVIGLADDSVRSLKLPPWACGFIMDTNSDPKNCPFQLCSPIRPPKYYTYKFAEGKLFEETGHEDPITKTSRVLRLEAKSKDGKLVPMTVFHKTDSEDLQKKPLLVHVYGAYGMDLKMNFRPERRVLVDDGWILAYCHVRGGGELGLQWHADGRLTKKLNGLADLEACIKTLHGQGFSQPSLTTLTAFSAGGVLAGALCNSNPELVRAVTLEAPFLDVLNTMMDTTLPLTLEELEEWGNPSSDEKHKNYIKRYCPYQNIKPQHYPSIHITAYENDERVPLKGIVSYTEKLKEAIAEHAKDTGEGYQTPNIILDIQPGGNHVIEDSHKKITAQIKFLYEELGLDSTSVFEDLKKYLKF
LYPLA2 counter – LYPLA2 inhibitors, primary screen, counter-screen for PME1 inhibitor project, biochemical, fluorescence polarization, FP-Rh probe ABPP; hit rate 0.38% among 320,000; inhibition, % at 5.9 µM; recombinant LYPLA2;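 active = inhibition above the screen-wide mean plus 3 SD, limit set per campaign, cut at about 26% in these data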;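 also: 0% = LYPLA2 with DMSO and 100% = wells lacking LYPLA2 enzyme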
LYPLA1 inh – LYPLA1 inhibitors, primary screen, counter-screen for PME1 inhibitor project, biochemical, fluorescence polarization, FP-Rh probe ABPP; Acyl-protein thioesterase 1 (Homo sapiens), O75608; recombinant LYPLA1; inhibition, % at 5.9 µM; hit rate 0.16% among 320,000; AID 2174, 2009;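 active = inhibition above the mean of all tested compounds plus 3 SD, set per campaign, cut at about 14% in these data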;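 also: inhibitors block serine hydrolase probe labeling of LYPLA1 so polarization falls; 0% = enzyme with DMSO and 100% = wells lacking LYPLA1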
PME-1 inh – PME-1 inhibitors via competitive probe labeling, primary screen, biochemical, fluorescence polarization, FP-Rh probe, HTS; recombinant PME-1; inhibition, % at 5.9 µM; hit rate 0.53% among 320,000; AID 2130, 2009;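 active = inhibition above the campaign mean of all compounds plus 3 SD, cut at about 26% in these data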;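 also: competitive labeling of PME-1 active site by serine hydrolase directed probe; 0% = PME-1 with DMSO and 100% = wells lacking PME-1 enzyme; inhibitors block probe labeling so polarization falls and inhibition rises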
PREPL confirm – human PREPL enzyme inhibitors, confirmation, biochemical, fluorescence polarization. recombinant PREPL, fluorescence polarization activity probe. shares compounds with PREPL inhibitor. hit rate 67% among 2,000. AID 2803, 2010. inhibition, % at 5.96 µM;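 also: 0% = protein with DMSO and 100% = wells lacking protein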
* = called active by the depositor; · = no result given. Most compounds without a hit are left out; they make up all but 1.3% or so of the library. Rule as the data show it, unless noted: active = inhibition above about 43%; inactive = the rest.

SMILES	Fam108B counter	PREPL inhibitor	LYPLA2 counter	LYPLA1 inh	PME-1 inh	PREPL confirm
CN(CC(O)COCc1ccccc1F)C1CCCCC1 (stereo not drawn)	-3	44*	1	-1	7	22
O=C(Nc1ccc(Cl)cc1)C1CCC(=O)N1Cc1ccccc1Cl (stereo not drawn)	4	2	5	-1	-3	·
Cc1ccccc1C1=NC(C(F)(F)F)(C(F)(F)F)c2c(n(C)c(=O)n(C)c2=O)N1	2	1	5	-2	-1	·
O=C(Cc1ccccc1)Nc1ccc(N2CCCC2)cc1	-1	60*	-9	-1	-8	15
Cc1ccn2c(Nc3ccc4c(c3)OCO4)c(-c3ccccn3)nc2c1	1	77*	8	2	-3	67*
Cn1c(N2CCOCC2)nc2c1c(=O)n(Cc1ccc(Cl)c(Cl)c1)c(=O)n2C	0	44*	0	0	6	26
Cc1cc(C)c2nc(N3C(=O)C(O)=C(C(=O)c4ccco4)C3c3ccco3)sc2c1 (stereo not drawn)	-8	44*	-17	-15	-5	53*
O=[N+]([O-])c1ccc(N/N=C/c2c[nH]c3ccccc23)cc1	2	15	-10	-15	11	·
COC(=O)[C@@]12CCCCN1[C@H](c1ccc(-c3ccc(F)cc3)cc1)[C@@H]1C(=O)N(C)C(=O)[C@@H]12	5	54*	0	1	3	44*
COc1ccc(-c2csc(Nc3ncccc3C)n2)cc1OC	7	14	-4	-1	17	·
COc1ccc(C2CCCN2C(=S)Nc2cccc(Cl)c2C)cc1OC (stereo not drawn)	-1	50*	1	0	8	41
O=C(COc1ccc([N+](=O)[O-])cc1)N(Cc1cccs1)C1CCS(=O)(=O)C1 (stereo not drawn)	1	32	-7	-4	4	·
Cc1cccn2c(CN(C)CC3Cc4ccccc4O3)c(C(=O)N3CCCCC3)nc12 (stereo not drawn)	1	31	-1	-1	-2	·
Nc1nc(SCC(=O)c2ccc(Br)s2)n[nH]1	6	52*	-3	-4	1	29
O=C(C1CCCN1S(=O)(=O)c1cccc2cccnc12)N1CCn2c1nc1ccccc12 (stereo not drawn)	2	-15	-5	2	-2	·
Cc1cc2cc(CNC(=O)c3ccc(Br)o3)ccc2n1C	3	65*	8	6	0	66*
Cc1c(N)cccc1N	·	50*	-4	1	-2	15
COC(=O)c1ccc(CNC(=O)C2CCC(=O)N(CCCc3ccccc3)C2)cc1 (stereo not drawn)	0	10	-10	-1	8	·
Cc1ccc(Nc2nc(N3CCOCC3)c3ccccc3n2)cc1	2	34	6	2	-2	·
O=C1OC[C@H]2CCCN2C(=O)[C@@H](CC(=O)N(CCO)Cc2ccccc2)C/C=C\C[C@H]1Cc1ccc(F)cc1	·	54*	·	·	·	45*
Cc1cc(=O)[nH]c2nnc(-c3ccc(Cl)cc3)n12	-1	-1	2	-5	-4	·
O=c1cc(CN2CCCc3ccccc32)nc2sccn12	8	51*	2	-3	5	19
O=S1(=O)c2ccccc2Nc2ccccc21	2	14	-3	-5	6	·
CC#CCN(Cc1ccco1)C(=O)c1ccc(OC2CCN(Cc3ccccn3)CC2)cc1	4	49*	11	2	4	13
O=C1OC[C@H]2CCCN2C(=O)[C@@H](CC(=O)N(CCO)Cc2ccccc2)C/C=C\CC[C@H]1Cc1ccc(F)cc1	·	45*	·	·	·	41
SMILES	Fam108B counter	PREPL inhibitor	LYPLA2 counter	LYPLA1 inh	PME-1 inh	PREPL confirm
O=C(COc1ccccc1Cl)Nc1ccc(N2CCN(C(=O)c3ccccc3)CC2)cc1	-2	64*	14	-1	1	62*
COc1ccc(-c2nc(-c3ccccn3)ncc2S(C)(=O)=O)cc1	-1	-1	6	-1	-1	·
CCN(CC)CCNC(=O)c1cn(CC)c2ccc(S(=O)(=O)N(C)C3CCCCC3)cc2c1=O	-3	7	3	-2	22	·
COc1cc(/C=C2/C(=O)NN(c3ccc(Cl)c(Cl)c3)C2=O)cc([N+](=O)[O-])c1O	12	53*	9	9	17	20
Cc1ccc(C#CC[N+]2(C)CCCCC2)cc1	0	10	0	2	3	·
CC(C)(CNC(=O)c1cc([N+](=O)[O-])ccc1N1CCC(Cc2ccccc2)CC1)N1CCOCC1	·	45*	-2	-3	17	35
CC(=O)N1CCN(c2ccc(NC(=O)COc3ccc(Cl)cc3Cl)cc2)CC1	4	53*	11	1	1	54*
CCC(CO)[n+]1c(C)cc(/C=C2\Sc3ccccc3N2Cc2ccccc2)cc1C (stereo not drawn)	-2	77*	-9	3	3	73*
O=C(NNc1c2ccccc2nc2ccccc12)c1ccccc1Cl	-6	7	-3	-6	-8	·
Cc1ccc(N2CC(NC(=O)C(=O)c3c[nH]c4ccccc34)CC2=O)cc1C (stereo not drawn)	-1	-5	10	0	3	·
Cc1oc(-c2ccccc2Cl)nc1CS(=O)(=O)CC(=O)NCCN1CCOCC1	10	13	0	2	1	·
CC(Nc1nc(-c2ccc(F)cc2)cs1)c1nc2cc(Cl)c(N3CCCCC3)cc2n1CCOCCO (stereo not drawn)	9	55*	0	1	8	50*
C#CCOCCOCCOCCNc1nc(N2CCN(C(=O)[C@H](CCC(=O)O)n3cc(C(N)Cc4ccc(O)cc4)nn3)CC2)nc(N2CCN(C(=O)[C@H](Cc3cc4ccccc4[nH]3)n3cc(C(N)CC(C)C)nn3)CC2)n1 (stereo partly drawn)	-1	46*	-5	-3	0	38
Cc1ccccc1-c1nn[nH]n1	-5	17	4	4	1	·
